Measurements as given in ChEMBL document CHEMBL3433997, “St. Jude Leishmania screening dataset” (2016).
“And” between values parts separate entries of the source, which are not always exact repeats. Equal values may be shown once.

Tests used:
Format in all cases: functional
[1] = molecular target: Solute carrier family 2, facilitated glucose transporter member 1 (Homo sapiens) (UniProt P11166); assay: ST_JUDE_LEISH: Cytotoxicity at 2uM final concentration against transgenic Leishmania Mexicana promastigotes LmGLUT1 that are glucose transport deficient and complemented with the human glucose transporter GLUT1. Activity is measured by DNA content using SYBR green in vitro
[2] = molecular target: Hexose transporter 1 (Plasmodium falciparum) (UniProt O97467); assay: ST_JUDE_LEISH: Cytotoxicity at 2uM final concentration against transgenic Leishmania Mexicana promastigotes LmPfHT that are glucose transport deficient and complemented with the Plasmodium falciparum hexose transporter. Activity is measured by DNA content using SYBR green in vitro
[3] = molecular target: Glucose transporter (Leishmania mexicana) (UniProt O61059); assay: ST_JUDE_LEISH: Cytotoxicity at 2uM final concentration against transgenic Leishmania Mexicana promastigotes LmGT2 that are glucose transport deficient and complemented with the L. Mexicana glucose transporter 2. Activity is measured by DNA content using SYBR green in vitro

Chain of Solute carrier family 2, facilitated glucose transporter member 1 (Homo sapiens) (P11166 whole entry): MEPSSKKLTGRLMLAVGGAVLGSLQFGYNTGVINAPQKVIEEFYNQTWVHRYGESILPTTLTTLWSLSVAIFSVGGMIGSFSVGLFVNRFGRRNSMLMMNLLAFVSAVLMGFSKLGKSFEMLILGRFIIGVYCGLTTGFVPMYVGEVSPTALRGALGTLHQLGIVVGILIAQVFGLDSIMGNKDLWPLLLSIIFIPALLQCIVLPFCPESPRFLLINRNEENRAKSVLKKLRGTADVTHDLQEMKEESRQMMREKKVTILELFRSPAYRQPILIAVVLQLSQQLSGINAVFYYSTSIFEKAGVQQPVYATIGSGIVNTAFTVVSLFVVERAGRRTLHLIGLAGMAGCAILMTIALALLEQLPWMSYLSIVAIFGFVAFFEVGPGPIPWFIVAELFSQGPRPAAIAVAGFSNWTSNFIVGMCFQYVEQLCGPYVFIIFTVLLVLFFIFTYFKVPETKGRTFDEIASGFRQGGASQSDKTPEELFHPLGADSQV

Cc1cc(=O)c(-c2ccc(Oc3cccc(C(F)(F)F)c3)cc2)c(C)[nH]1
inhibition [1]: 0.14% and -4.84% | inhibition [2]: 2% and 2.11% | inhibition [3]: 1.32% and -2.73%

CCN1CCN(c2cc(C)c3cc(NC(=O)c4ccc(OC)c([N+](=O)[O-])c4)ccc3n2)CC1
inhibition [1]: 2.21% | inhibition [2]: 2.42% | inhibition [3]: 2.13%

CN(CCS(C)(=O)=O)Cc1ccc(-c2ccc3ncnc(Nc4ccc(OCc5cccc(F)c5)c(Cl)c4)c3c2)o1
inhibition [1]: 2.97% | inhibition [2]: 0.92% | inhibition [3]: -0.85%

COC(=O)[C@@H](NC(=O)[C@@H](Nc1ccc(C#N)c2ccccc12)C(C)(C)C)c1ccc(O)cc1
inhibition [1]: 2.65% | inhibition [2]: 1.12% | inhibition [3]: 0.19%
